# From the antibiotic and cytotoxicity screens of Wong et al. (2023)
# Out of some 39,000 compounds screened, about 3,300 (8.5%) were called active. Many of the other results were omitted from the sample, so actives are more common in it than they were.
# Test system: HepG2
# Assay: cytotoxicity call (relative viability < 0.9)
# Conditions: 10 µM
row,Compound,cytotoxicity call
1,CN(C)C(=O)Oc1ccc[n+](C)c1.[Br-],active
2,[N-]=[N+]=NCC(=O)Nc1ccon1,inactive
3,Br.COc1ccc2c(c1)C13CCCCC1C(C2)N(C)CC3 (configuration not stated),inactive
4,CN1[C@@H]2CNc3ccccc3[C@@H]2[C@@H]1CO,inactive
5,CC(C)NC(=O)C1=NO[C@]2(CCNC2)C1,inactive
6,Cc1cc(O)c2c(=O)c3c(O)cc(O)c4c5c(O)cc(O)c6c(=O)c7c(O)cc(C)c8c1c2c(c34)c(c78)c65,active
7,CC(C)(C)CC(=O)N1C[C@H]2C[C@@H]1CN2,inactive
8,CO[C@@H]1[C@H](OC(=O)NC(=O)CCl)CC[C@]2(CO2)[C@H]1[C@@]1(C)O[C@@H]1CC=C(C)C,inactive
9,CCn1cnc2c(Nc3cccc(Cl)c3)nc(N[C@@H]3CCCC[C@@H]3N)nc21,active
10,COc1cc(C(=O)O)cc(OC)c1OC,inactive
11,CCC(N)C(O)c1ccc(O)c(O)c1.Cl (configuration not stated),active
12,CCOCC(=O)N1C[C@H]2CNC[C@H]2C1,inactive
13,N[C@@]1(C(=O)O)CC[C@H](C(=O)O)C1,inactive
14,Cc1c(N)nc([C@H](CC(N)=O)NC[C@@H](N)C(N)=O)nc1C(=O)N[C@H](C(=O)N[C@@H](C)[C@H](O)[C@@H](C)C(=O)N[C@@H](C(=O)NCCc1nc(-c2nc(C(=O)NCCC[S+](C)C)cs2)cs1)[C@@H](C)O)[C@@H](O[C@H]1O[C@H](CO)[C@H](O)[C@@H](O)[C@H]1O[C@H]1O[C@H](CO)[C@@H](O)[C@H](OC(N)=O)[C@@H]1O)c1cnc[nH]1,inactive
15,CC(=O)OC1CC(OC(C)=O)C2(C)C(CC(OC(C)=O)C3(C)C2CCC2(C)C(c4ccoc4)C(=O)C4OC423)C1(C)C (configuration not stated),inactive
16,Cc1cccc(CC2(N)CC2)c1,inactive
17,COC12CC(COC(=O)c3cncc(Br)c3)CN(C)C1Cc1cn(C)c3cccc2c13 (configuration not stated),active
18,CC(N)C(O)c1ccc(O)c(O)c1 (configuration not stated),inactive
19,NCCc1c[nH]c2ccc(OCC(=O)O)cc12,inactive
20,CN(C)C(=O)[C@@]1(Cc2ccccc2N=[N+]=[N-])N=C(c2ccc(OCCCO)cc2)O[C@H]1c1ccccc1N=[N+]=[N-],inactive
21,COc1ccc(OC(=O)N(C)C[C@@H]2OCc3ccccc3-c3c(n(C)c4ccccc34)C(=O)N([C@H](C)CO)C[C@H]2C)cc1,inactive
22,COC(C)(C)CCCC(C)CC=CC(C)=CC(=O)OC(C)C (configuration not stated),inactive

row,Compound,cytotoxicity call
1,C/C(=C\[C@@H](N)C(=O)O)CP(=O)(O)O,inactive
2,Cc1cccc(N2CCNCC2)n1,inactive
3,Nc1ccc(Cl)cc1Cl,inactive
4,Nc1ccc(N2CCNCC2)cc1,inactive
5,Oc1ccc(N2CCNCC2)cc1,inactive
6,CC(C)C[C@@H]1NC[C@@H]2CCCN2C1=O,inactive
7,CC12CCC3C(CCC4(O)CC(O)CCC34C=O)C1(O)CCC2C1=CC(=O)OC1 (configuration not stated),active
8,CO[C@H]1[C@@H](O)[C@@H](O[C@H]2CC[C@]3(C=O)[C@@H]4[C@@H](CC[C@]3(O)C2)[C@@]2(O)CC[C@H](C3=CC(=O)OC3)[C@@]2(C)C[C@H]4OC(C)=O)O[C@@H](C)[C@@H]1OC(C)=O,inactive
9,CC(=O)Nc1ccc(CCN)cc1,inactive
10,CC1CCC2(NC1)OC1CC3C4CC=C5CC(O)CCC5(C)C4CCC3(C)C1C2C (configuration not stated),inactive
11,N#Cc1nn(-c2c(Cl)cc(C(F)(F)F)cc2Cl)c(N)c1S(=O)C(F)(F)F (configuration not stated),active
12,Nc1nc(N)nc(NC2CC2)n1,inactive
13,CCOC(OCC)P(=O)(O)CCCN,inactive
14,O=C(O)CCl,inactive
15,CC(C)[C@H](N)C(=O)N1CCC[C@H]1B(O)O,inactive
16,COC(=O)C1=CCCN(C)C1,inactive
17,[N-]=[N+]=NCc1ccccc1C[C@@]1(C(=O)N2CCCCC2)N=C(c2ccc(OCCCO)cc2)O[C@@H]1c1ccccc1N=[N+]=[N-],inactive
18,CCCC(=O)c1c(O)[nH]c(=O)[nH]c1=O,inactive
19,CC(C)(CN)CNc1ccc([N+](=O)[O-])c2cccnc12,active
20,Cl.c1ccc2c(c1)OCC(C1=NCCN1)O2 (configuration not stated),active
21,CC1=CC(=O)c2c(O)cccc2C1=O,active
22,C1CCC(NC2CCCCC2)CC1,inactive

row,Compound,cytotoxicity call
1,CCCC12CNCC(C)(CNC1)C2=O,inactive
2,CN(C)C(=O)[C@H]1CCC2(CCNCC2)CO1,inactive
3,CC1(C)C(O)CC(=O)C2(C)C1CC(=O)C1(C)C2CCC2(C)C(c3ccoc3)OC(=O)C3OC321 (configuration not stated),inactive
4,C=CC1CN2CCC1CC2C(O)c1ccnc2ccccc12 (configuration not stated),inactive
5,CC=C1CC(C)C(O)(CO)C(=O)OCC2=CCN3CCC(OC1=O)C23 (configuration not stated),inactive
6,COc1ccc2[nH]cc(CCN)c2c1,inactive
7,NC1=NC(=O)N2C[C@@H]12,inactive
8,c1nc(N2CCN3CCC[C@H]3C2)c2[nH]cnc2n1,inactive
9,NCCc1[nH]nc2c1CCCC2,inactive
10,O=[N+]([O-])c1ccc2c3c(cccc13)CC2,inactive
11,CCOCC(=O)N1CC[C@H]2CNC[C@H]21,inactive
12,CNC(=O)CN1CCOCC12CCN(c1cc(OC)ncn1)CC2,inactive
13,O.O=c1ccc2cc(OC3OC(CO)C(O)C(O)C3O)c(O)cc2o1 (configuration not stated),inactive
14,CC(C)[C@H]1CN2CCC[C@H]2[C@@]2(O)O[C@](CC(=O)[C@@H]3C=C4c5cccc6[nH]cc(c56)C[C@H]4N(C)C3)(C(C)C)C(=O)N12,inactive
15,Cc1nc(N)sc1CCN,inactive
16,N[C@@H](C(=O)O)c1cc(=O)[nH]o1,inactive
17,C[C@H]1CN([C@@H](C)CO)C(=O)CCCn2nncc2CO[C@@H]1CN(C)C(=O)Oc1cccc2ccccc12,inactive
18,C[C@@H]1CN([C@H](C)CO)C(=O)CCCn2cc(nn2)CO[C@H]1CN(C)C(=O)Oc1cccc2ccccc12,inactive
19,COC1C(O)C(C)OC(OC2CCC3(C)C4CCC5(C)C(C6=CC(=O)OC6)CCC5(O)C4CCC3(O)C2)C1O (configuration not stated),inactive
20,CN1CCc2cc3c(cc2C1C1OC(=O)c2c1ccc1c2OCO1)OCO3 (configuration not stated),inactive
21,O=C1N[C@@H]2C(=C[C@H](O)[C@@H](O)[C@H]2O)c2cc3c(c(O)c21)OCO3,active
22,COCCCNC(=O)C1[C@@H]2CC[C@H]1CNC2 (some centres not stated),inactive

row,Compound,cytotoxicity call
1,CC12C(=O)OC(=O)C1(C)C1CCC2O1 (configuration not stated),active
2,CC[n+]1c(-c2ccccc2)c2cc(N)ccc2c2ccc(N)cc21.[Br-],active
3,CCC1(c2ccccc2)C(=O)NC(=O)NC1=O,inactive
4,COCCCNC(=O)[C@@]1(Cc2ccccc2N=[N+]=[N-])N=C(c2ccc(OCCCO)cc2)O[C@H]1c1ccccc1N=[N+]=[N-],inactive
5,COC1C(O)C(C)OC(OC2CCC3(C=O)C(CCC4C3CCC3(C)C(C5=CC(=O)OC5)CCC43O)C2)C1O (configuration not stated),active
6,CN1[C@H](CO)[C@H]2c3ccccc3NC[C@H]21,inactive
7,CCC1(O)C(=O)OCc2c1cc1n(c2=O)Cc2cc3ccccc3nc2-1 (configuration not stated),active
8,CN1CCN(Cc2ccc[nH]2)CC1,inactive
9,O=C(O)[C@H]1C[C@H]2CCCCN2C1,inactive
10,O=C([C@H]1CCCO1)N1CCCN2CCC[C@H]2C1,inactive
11,NC1=NC(=O)C2(CCNCC2)N1,inactive
12,COc1c(C[C@@H](C)O)c2c3c(C[C@@H](C)O)c(OC)c(=O)c4c(O)cc5c(c6c(cc(O)c(c1=O)c62)OCO5)c43,active
13,N[C@@H](CO)Cc1ccccc1,inactive
14,CC1=C2CCC3C4CCC(=O)C4(C)CCC3C2(C)CCC1=O (configuration not stated),inactive
15,Cc1[nH]c2ccccc2c1CN(C)C,inactive
16,O=C1O[C@H]2CN[C@@H]1C2,inactive
17,C#CC1(O)CCC2C3CCC4=CC(=O)CCC4(C)C3CCC21C (configuration not stated),active
18,[N-]=[N+]=NCc1ccccc1C[C@]1(C(=O)NCCN2CCOCC2)N=C(c2ccc(OCCCO)cc2)O[C@H]1c1ccccc1N=[N+]=[N-],active
19,O=C([O-])c1ccccc1-c1c2cc(Br)c(=O)cc-2oc2[c]([Hg][OH])c([O-])c(Br)cc12.[Na+].[Na+],inactive
20,Cn1ccnc1C(=O)N[C@H]1CN[C@@H]2CCCO[C@@H]12,inactive
21,C[N+](C)(C)CCCCCCCCCC[N+](C)(C)C.[Br-].[Br-],inactive
